Compound activity from PubChem.
LYPLA1 counter: blocks human lysophospholipase 1, a PME1 counter-screen; O75608; recombinant LYPLA1, FP-Rh probe fluorescence polarization; inhibition, % at 5.9 µM; 320,000 compounds, 0.16% hits; AID 2174;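 active = inhibition above the mean of all tested compounds plus 3 SD, set per campaign, cut at about 14% in these data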;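 also: inhibitors block serine hydrolase probe labeling of LYPLA1 so polarization falls; 0% = enzyme with DMSO and 100% = wells lacking LYPLA1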
PREPL inhibitor: inhibits the human prolyl oligopeptidase-like enzyme. Q4J6C6. recombinant PREPL, fluorescence polarization activity-based probe. inhibition, % at 5.96 µM. 320,000 compounds, 0.68% hits. AID 2751; in the data active = inhibition above about 43%;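 also: 0% = enzyme with DMSO and 100% = wells lacking enzyme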
Target sequence (Q4J6C6 whole entry, looked up): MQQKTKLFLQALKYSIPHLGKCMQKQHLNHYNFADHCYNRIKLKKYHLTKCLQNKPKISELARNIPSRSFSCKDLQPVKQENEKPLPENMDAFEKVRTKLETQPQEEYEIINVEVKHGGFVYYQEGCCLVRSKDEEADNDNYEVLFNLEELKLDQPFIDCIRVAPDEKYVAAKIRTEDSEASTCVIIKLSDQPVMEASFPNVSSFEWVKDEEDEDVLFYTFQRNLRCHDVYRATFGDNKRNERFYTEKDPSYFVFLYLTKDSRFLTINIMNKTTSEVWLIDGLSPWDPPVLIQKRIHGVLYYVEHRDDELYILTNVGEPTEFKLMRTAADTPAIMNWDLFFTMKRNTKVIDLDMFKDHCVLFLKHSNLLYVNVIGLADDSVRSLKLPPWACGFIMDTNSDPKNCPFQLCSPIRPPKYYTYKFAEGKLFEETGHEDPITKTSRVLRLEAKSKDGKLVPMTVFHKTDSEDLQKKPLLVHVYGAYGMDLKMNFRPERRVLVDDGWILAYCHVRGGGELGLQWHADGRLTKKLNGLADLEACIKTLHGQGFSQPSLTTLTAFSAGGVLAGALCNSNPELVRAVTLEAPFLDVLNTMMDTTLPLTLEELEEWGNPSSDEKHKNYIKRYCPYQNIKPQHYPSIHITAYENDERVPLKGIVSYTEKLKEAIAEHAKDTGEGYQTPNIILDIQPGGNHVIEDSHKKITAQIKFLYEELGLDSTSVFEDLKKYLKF
LYPLA2 inh: LYPLA2 (human) inhibition in PME1 counter-screen. O95372. recombinant LYPLA2, FP-Rh probe fluorescence polarization. inhibition, % at 5.9 µM. 320,000 compounds, 0.38% hits;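 active = inhibition above the screen-wide mean plus 3 SD, limit set per campaign, cut at about 26% in these data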;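 also: 0% = LYPLA2 with DMSO and 100% = wells lacking LYPLA2 enzyme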
ZTA DNA inh: ZTA (EBV) inhibition in EBNA-1 counter-screen; ZTA-DNA binding, fluorescence polarization; inhibition, % at 11 µM; 320,000 compounds, 0.15% hits; in the data active = inhibition above about 33%
EBNA-1 inhibitor: blocks EBNA-1 binding to DNA; EBNA-1 DNA binding, fluorescence polarization; inhibition, % at 14.8 µM; 300,000 compounds, 0.34% hits; AID 1950; in the data active = inhibition above about 28%
LYPLA2 confirm: LYPLA2 (human) inhibition, confirmation counter-screen | 1,100 compounds, 72% hits | recombinant LYPLA2, FP-Rh probe fluorescence polarization | shares compounds with LYPLA2 inh | inhibition, % at 5.9 µM | AID 2232;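 active = mean inhibition across replicates above the hit cutoff set in the primary screen, cut at about 26% in these data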;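 also: blocked labeling of the enzyme by serine hydrolase FP-Rh probe lowers polarization; 0% = enzyme with DMSO and 100% = wells lacking LYPLA2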
LYPLA2 gel ABPP: blocks human acyl-protein thioesterase 2 in gel ABPP; shares compounds with LYPLA2 inh; inhibition, % at 20 µM; 150 compounds, 30% hits; rhLYPLA2 in mouse brain proteome, gel ABPP FP-Rh;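 active = inhibition of LYPLA2 enzyme probe labeling above about 50%, limit read from the data; inactive = inhibition below that limit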;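 also: loss of FP-Rh probe labeling of the LYPLA2 gel band measured as band density; 0% = DMSO only control band and 100% = blank gel background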
Numbers without * were called inactive; . = no result given. Compounds with a hit are over-represented: about 1.3% of the library has one in this group of screens.

SMILES	LYPLA1 counter	PREPL inhibitor	LYPLA2 inh	ZTA DNA inh	EBNA-1 inhibitor	LYPLA2 confirm	others
CCOC(=O)N1CCN(CC(=O)Nc2sccc2C#N)CC1	10	8	45*	7	12	39*
CCOc1ccc2nc(N3CCOCC3)nc(C)c2c1	1	4	5	15	3	.
CCOc1ccc(C(=O)NC(=S)Nc2ccc(NC(=O)CC)cc2)cc1[N+](=O)[O-]	-2	5	28*	8	4	27*
CCOc1ccc(C(=O)NC2CCN(C(=O)Nc3ccc(F)cc3)CC2)cc1	5	4	2	8	10	.
CC1(C)Cc2c(sc3nnn(CC(=O)Nc4ccccc4)c(=O)c23)CO1	-1	2	28*	-1	1	36*
COC(=O)c1cn(CCC#N)nc1-c1ccc2ccccc2c1	3	-1	14	-22	-15	.
COc1cc(/C=N/NC(=O)c2nc(-c3ccccc3)n(-c3ccccc3)n2)ccc1O	0	12	-2	-3	7	.
CCOC(=O)C(Cc1ccccc1)c1ccnc2nc(N)nn12 (stereo not drawn)	1	0	3	11	8	.
O=C(Nc1ccc(N2CCN(C(=O)c3cccs3)CC2)cc1)c1ccccc1F	5	18	27*	-3	-3	15
Cc1ccc(S(=O)(=O)CCC(=O)N2CCN(c3ccc([N+](=O)[O-])cc3)CC2)cc1	9	-19	39*	-28	1	35*
O=C(OCc1ccc([N+](=O)[O-])cc1)c1cc(S(=O)(=O)N2CCCCC2)ccc1N1CCOCC1	2	8	27*	3	-1	33*
Cc1ccc(/C=C/C(=O)N2CCN(c3cccc(C(F)(F)F)c3)CC2)cc1	13	-1	47*	-4	-1	35*
O=C(O)CCC(=O)N(Cc1ccco1)C1CC(=O)N(c2ccccc2)C1=O (stereo not drawn)	0	1	1	-2	3	.
COC(=O)c1c(NC(=O)CSc2ncnc3ccccc23)sc(C)c1C	-1	0	3	0	1	.
Cc1cccc(N2C(=O)C3CCCN3C2=S)c1C (stereo not drawn)	0	0	2	1	.	.
O=C(CSc1ccccn1)N1CCN(c2ncc(C(F)(F)F)cc2Cl)CC1	5	19	-8	-8	-4	.
CN(C)c1ccc(CN(C(=O)c2ccccc2Br)C2CCS(=O)(=O)C2)cc1 (stereo not drawn)	0	8	0	-3	-20	.
COCc1ccc(CN2CCC(n3nccc3NC(=O)CCCc3ccccc3)CC2)o1	0	15	-2	-6	2	.
O=C(c1cc(-c2ccc(F)cc2)no1)N1CCN(Cc2ccc3c(c2)OCO3)CC1	1	-4	33*	0	-10	35*
CCOc1ccc(C(=O)NC(=S)Nc2ccccc2OC)cc1[N+](=O)[O-]	5	3	5	12	12	.
Cc1nnsc1C(=O)N1CCCC(N2CCN(c3cccc(C(F)(F)F)c3)CC2)C1 (stereo not drawn)	4	7	55*	-3	5	56*	LYPLA2 gel ABPP=28
O=c1cc(-c2ccccc2)[nH]n1-c1nc2ccccc2[nH]1	-6	-1	-6	-1	9	.
O=C(N=Nc1c(O)[nH]c2ccc(F)cc12)C1COc2ccccc2O1 (stereo not drawn)	2	-2	2	2	-4	.
COc1ccc(N/C=C(\C#N)c2ccc(OCCCF)cc2)cc1	6	9	73*	-17	26	61*	LYPLA2 gel ABPP=37
O=C1CCC/C(=N/NC(=O)c2ccc(CN3c4cccc5cccc(c45)S3(=O)=O)cc2)C1	-4	-4	57*	-3	3	67*
SMILES	LYPLA1 counter	PREPL inhibitor	LYPLA2 inh	ZTA DNA inh	EBNA-1 inhibitor	LYPLA2 confirm	others
CCOC(=O)c1ccc(NC(=S)N2CCCC2c2ccc(OC)c(OC)c2)cc1 (stereo not drawn)	0	10	30*	0	-6	25
CCN(CC)c1ccc(/C=N/N2CCN(c3ccccn3)CC2)cc1	-1	1	-8	-16	-2	.
COc1cccc(NC(=O)CN2C(=O)COc3ccc(Cl)cc32)c1	2	-1	45*	7	-3	46*
C#CCOCCOCCOCCNc1nc(N2CCN(C(=O)[C@H]([C@@H](C)CC)n3cc([C@@H](N)CO)nn3)CC2)nc(N2CCN(C(=O)[C@H](CCCCN)n3cc([C@@H](N)CO)nn3)CC2)n1	.	19	.	.	.	.
Cc1ccc(NC(=O)CN2C(=O)S/C(=C\c3cccn3-c3cccc(C(=O)O)c3)C2=O)cc1C	-9	5	36*	9	8	43*
CC(C)(C)C(=O)N1CCN(c2ccc([N+](=O)[O-])cc2Cl)CC1	2	11	7	12	7	.
Cc1cc(S(=O)(=O)/N=C(\N)c2ccc(C(N)=O)cc2)cc(C)c1F	-3	-5	-3	16	-3	.
O=C(c1ccc(F)cc1)N1CCC(C(=O)N2CCN(S(=O)(=O)c3cccc([N+](=O)[O-])c3)CC2)CC1	1	-4	7	12	6	.
CN(C)c1ccc(-c2noc(C3CCN(S(=O)(=O)c4ccc(C(=O)O)cc4)CC3)n2)cc1	5	9	30*	7	2	29*
Cc1ccc(-c2nc3ccccc3[nH]2)cc1NC(=O)c1ccco1	-4	7	7	-2	-4	.
Cc1nn(-c2ccccc2)c(Cl)c1/C=N/Nc1ccc(S(=O)(=O)Nc2ccccc2C(=O)O)cc1[N+](=O)[O-]	1	38	28*	16	15	13
Cc1ncc([N+](=O)[O-])n1CC(=O)Nc1ccccc1	-1	1	32*	4	-7	38*
COc1ccc(N2CCN(C(=O)c3ccc(-n4nc(C)cc4C)cc3)CC2)cc1	-2	2	41*	4	-7	39*
O=C(O)CN1C(=O)/C(=C\c2cc(Br)ccc2OCc2ccc([N+](=O)[O-])cc2)SC1=S	2	36	62*	17	2	64*
O=C1c2ccccc2C(=O)N1Cc1nc2ccccc2c(=O)n1CCCN1CCOCC1	0	0	2	-4	-10	.
Clc1ccccn1	-2	-3	-7	8	.	.
COc1ccc(N2CCN(C(=O)CN(C)S(=O)(=O)c3ccc4c(c3)c(=O)n(C)c(=O)n4C)CC2)cc1	6	11	61*	-10	2	51*	LYPLA2 gel ABPP=14
COc1cc(C(=O)NNC(=O)/C=C/c2ccccc2)cc(OC)c1OC	.	-1	.	.	.	.
C#CCOCCOCCOCCNc1nc(N2CCN(C(=O)CCCCCCCCCCNC(=O)[C@@H](CCC(=O)O)n3cc(CCCCCN)nn3)CC2)nc(N2CCN(C(=O)CCCCCCCCCCNC(=O)[C@H](CO)n3cc(CCCSC)nn3)CC2)n1	-4	19	1	-32	2	.
COc1cccc(/C=C/C(=O)OCC(=O)NCC2CCCCC2)c1OC	-2	-1	-3	-2	.	.
